# Compound activity (PubChem)
# This is a sample that favours compounds with a hit; in the whole collection about 19% have one here.
# KB-V1 cytotox: qHTS assay for MDR1-selective chemotherapeutics: Primary screen using the drug-selected MDR subline cells KB-V1 | KB-V1 MDR cells viability, CellTiter-Glo, 72 h | Potency, µM (series often up to 46.1 µM), hits mostly cytotoxic | 400,000 compounds, 3.4% hits; also: nearly all actives have a fitted effect of over 60% in size
#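 In this primary screen, KB-V1 cells overexpressing P-gp are incubated with library compounds (lowest to highest concentration) for 72 h at 37 degrees C before a luminescent ATP viability read.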
# HT1080 IDH1KD tx: qHTS for induction of synthetic lethality in tumor cells producing 2HG: qHTS for the HT-1080-IDH1KD cell line; Potency, µM (highest dose often 46.1 µM), for inactives: top-dose activity, negative = toxicity, usual class: cytotoxic; HT-1080 IDH1 knockdown viability, ATP luminescence, 48 h; 360,000 compounds, 2% hits;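 also: 0% = DMSO wells and -100% = cell-free medium wells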
#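 Using the IDH1-knockdown HT-1080 line run in the same batch and compound series as the NT line, viability after 48 h at 37 °C was determined by CellTiter-Glo luminescence and expressed as % activity.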
# DT40 TDP1 CPT: qHTS for Inhibitors of human tyrosyl-DNA phosphodiesterase 1 (TDP1): qHTS in cells in presence of CPT. chicken DT40 Tdp1-/-;hTDP1 cells + 20 nM CPT, ATP luminescence, 48 h. Potency, µM (series often up to 46.2 µM), for inactives: at the top dose activity change, negative = growth inhibition, most hits filed as inhibitors. 420,000 compounds, 12% hits. AID 686979, 2013; also: nearly all actives have a fitted effect of over 55% in size
#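 Chicken DT40 Tdp1-/- cells complemented with human TDP1, 400 cells/well, exposed to compounds plus 20 nM camptothecin for at least 48 h at 37 C; viability read as ATP content by CellTiter-Glo luminescence.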
# HT1080-NT tox: qHTS for induction of synthetic lethality in tumor cells producing 2HG: qHTS for the HT-1080-NT fibrosarcoma cell line | HT-1080-NT fibrosarcoma viability, CellTiter-Glo ATP luminescence, 48 h | Potency, µM (doses to about 46.1 µM), inactives show at the top dose activity, negative = less viability, actives largely listed as cytotoxic | AID 686970, 2013 | 360,000 compounds, 1.6% hits;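 also: NT is the 2HG producing partner of a matched IDH1 knockdown line; 0% = DMSO-treated cells and -100% = media-only wells without cells; nearly all actives have a fitted effect of over 55% in size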
#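 Toxicity toward the 2HG-producing NT line was scored as %Activity, normalised to DMSO and no-cell wells, from CellTiter-Glo luminescence after 48 hours' treatment.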
# KB-3-1 tox: qHTS assay for MDR1-selective chemotherapeutics: Primary screen using the parental adenocarcinoma cell KB-3-1 | AID 1347075, 2019 | Potency, µM (titrated, usually from 46.1 µM), usual class: cytotoxic | 400,000 compounds, 1.4% hits | KB-3-1 viability, CellTiter-Glo ATP luminescence, 72 h; also: nearly all actives have a fitted effect of over 60% in size
#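 Parental KB-3-1 viability, qHTS format: 72 h compound exposure, 37 °C; CellTiter-Glo; media-only wells and DMSO plates as controls; concentration-effect fits on corrected data.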
# DT40 TDP1 no CPT: qHTS for Inhibitors of human tyrosyl-DNA phosphodiesterase 1 (TDP1): qHTS in cells in absence of CPT | DT40 Tdp1-/- hTDP1 cells, no CPT, ATP luminescence, 48 h | Potency, µM (top dose mostly 46.2 µM), without a hit: top-dose activity change, negative = growth inhibition, usual class: inhibitors | 420,000 compounds, 15% hits | AID 686978, 2013; also: nearly all actives have a fitted effect of over 55% in size
#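 Growth of hTDP1-complemented DT40 Tdp1-knockout cells is measured by ATP luminescence after at least 48 hr compound exposure at 37 °C, with DMSO substituting for the 20 nM CPT used in the parallel screen.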
# The depositor's hits bear a star; i = inactive; ? = inconclusive; · = no result shown; ! = not confirmed by another sample; [ ] = another dose, or the depositor's remark. Calls follow the shape of the dose curve; as a rule, active = well fitted curve in the direction sought with a large enough effect; inconclusive = small, poorly fitted or top-dose-only effect, or another doubt; inactive = no such curve, though single readings can be large; an effect the other way counts as inactive or inconclusive. Unless noted, % is scaled to controls: 0 for no effect and ±100 for the full control effect; potency is read from the fitted curve at half-maximal effect.
SMILES,KB-V1 cytotox,HT1080 IDH1KD tx,DT40 TDP1 CPT,HT1080-NT tox,KB-3-1 tox,DT40 TDP1 no CPT
CN(C)P1(=O)N(C)CCN1C,i,9%,17%,29%,i,13%
O=c1cccc2n1CC1CC2CN(S(=O)(=O)c2ccc(F)cc2)C1 (stereo not given),i,10%,3%,-1%,i,6%
FC(F)(F)c1ccc(-c2ccc3c(c2)CNCc2cnnn2-3)cc1,i,?,?,?,i,?
C=CCc1ccc(OC)cc1,i,-3%,3.7µM*!,6%,i,?
Cc1cccc(NC(=S)N/N=C/c2ccc([N+](=O)[O-])s2)c1,i,?,13µM*,18µM*,?,7.9µM*
Cn1c(=O)oc2cc(S(=O)(=O)N3CCC(C(=O)N4CCN(c5ccc(F)cc5)CC4)CC3)ccc21,i,0%,26µM*,0%,?,9.2µM*
O=[N+]([O-])c1ccc(C(=Nc2ccccc2)N2CC2)cc1,·,-1%,8.2µM*,0%,·,15µM*
CC1=C2C3OC(=O)C(C)C3CC[C@@]2(C)C=CC1=O (stereo not given in full),i,2%,7%,17%,i,4%
COc1ccc(/C=C2/C(=O)NC(=S)N(C3CC3)C2=O)cc1CN1C(=O)c2ccccc2C1=O,i,-15%,16µM*,-8%,i,23µM*
CCC(=NCCN1CCCCC1)c1c(O)n(C)c(=O)n(C)c1=O,i,3%,-21%,7%,i,-1%
CC=C(CC)C1(CCC)C(=O)NC(=S)NC1=O,i,?,17%,5%,i,-7%
CC(C)[C@H]1C(=O)O[C@@H]2CCN3CC=C(COC(=O)[C@](C)(O)[C@]1(C)O)[C@H]23,i,-1%,?,2%,i,-19%
CCN(CC)c1ccc(N=Cc2c(O)n(-c3ccccc3C)c(=O)[nH]c2=O)cc1,i,?,23µM*,?,i,?
CSC(=Nc1ccccc1)c1c(O)n(C)c(=O)n(C)c1=O,i,?,-12%,?,i,-8%
C=C(C)[C@@H]1C2C(=O)O[C@H]1[C@H]1OC(=O)[C@@]34OC3C[C@]2(O)[C@@]14C (stereo not given in full),i,15%,?,?,i,?
CCOc1cccc(CNCCc2c(C)[nH]c3ccc(OC(F)(F)F)cc23)c1O,23µM*,18µM*,2.9µM*,?,i,2.1µM*
O=C(c1ccccc1F)c1cn(Cc2ccc(F)cc2)c2ccccc12,i,-6%,16µM*,0%,i,?
CC(C)NC[C@H](O)c1ccc(N)c(C#N)c1,·,·,1%,·,·,-20%
O=C(NC(=S)N1C[C@H]2C[C@H](C1)c1cccc(=O)n1C2)c1ccc(Cl)cc1Cl,i,11%,2%,0%,i,1%
O=C1CCCC2[C@@H]3CCCN4CCC[C@@H](CN12)C34 (stereo not given in full),·,·,-3%,·,·,3%
CC1(C(O)(C#CCN2CCCCC2)c2ccccc2)CCCC1 (stereo not given),i,-8%,?,-20%,?,?
OC(CN1CCOCC1)c1csc2ccccc12 (stereo not given),i,12%,26%,0%,i,2%
CN1C2CNC(=O)CC1C1CCC2C1 (stereo not given),i,0%,-3%,2%,i,0%
C(=NN1CCCCCC1)c1c[nH]c2ccccc12,i,15%,0%,10%,i,-17%
CN1C(CC(=O)c2ccccc2)CCCC1CC(O)c1ccccc1 (stereo not given),i,-1%,?,0%,i,-20%
SMILES,KB-V1 cytotox,HT1080 IDH1KD tx,DT40 TDP1 CPT,HT1080-NT tox,KB-3-1 tox,DT40 TDP1 no CPT
CC1=C/C(=N\NC(=S)NCCc2ccccc2)CC(C)(C)C1,i,1%,?,6%,i,?
CCCN1CCC(NC2CCC(O)CC2)CC1 (stereo not given),i,12%,5%,16%,i,10%
CN1CCCN(C(=O)COc2ccc(F)cc2Cl)CC1,i,7%,-12%,12%,i,7%
CC(=O)OC1C2C(OC(=O)Cc3ccccc3)C(C)CC2(OC(C)=O)C(=O)/C(C)=C/C2C(CC[C@@]13CO3)C2(C)C (stereo not given in full),·,·,17%,·,·,-2%
COc1cccc(N2CCN(C(=O)C3CCCN(S(=O)(=O)c4ccc5c(c4)oc(=O)n5C)C3)CC2)c1 (stereo not given),i,-5%,18µM*,12%,12µM*!,15µM*
COc1cc(C(=O)N/N=C/C23CC[C@@H](O)CC2(O)CC[C@@H]2[C@@H]3CCC3(C)C(C4=CC(=O)OC4)CCC23O)ccc1O (stereo not given in full),i,23µM*,0%,-27%,i,-4%
COc1ccc(-c2cc(C3CCN(c4cc(Cl)nc(N)n4)CC3)[nH]n2)cc1,i,?,23µM*,?,?,23µM*
Brc1ccc2[nH]cc(/C=N/N3CCCCC3)c2c1,i,-19%,?,-12%,i,15µM*
CC1(c2ccccc2)CC(C)(C)N2C(=O)C3(C(C#N)=C(N)Oc4cc(O)ccc43)c3cccc1c32 (stereo not given),21µM*,?,?,?,i,?
O=c1[nH]cc(N(CCCl)CCCl)c(=O)[nH]1,·,·,-17%,·,·,-15%
Oc1ccccc1-[n+]1c(-c2ccccc2)cc(-c2ccccc2)c(O)c1-c1ccccc1,i,-5%,?,-15%,i,?
Cc1ccc(S(=O)(=O)N(c2cc(Cl)c(O)c(Cl)c2)P(=O)(OC(C)C)OC(C)C)cc1,i,7%,-7%,10%,?,8%
CN(C)[C@@H]1C(=O)C(C(N)=O)=C(O)[C@@]2(O)C(=O)C3=C(O)c4c(O)cccc4[C@@](C)(O)C3C[C@@H]12 (stereo not given in full),i,?,18µM*,?,i,8.2µM*
Cc1cccc(OCC(=O)Nc2cc(-c3ccccc3F)nn2-c2ccccc2)c1,i,·,?,·,i,?
